# Assay results as given in PubChem BioAssay (NCATS).
# Inconclusive results are not listed. Unmarked numbers belong to inactive results. The source made the active and inactive calls. The call rests on the fitted dose curve; in most records, active means well fitted inhibition curve with a large enough effect; inconclusive means small, poorly fitted or top-dose-only effect; inactive means flat fitted curve, though single readings scatter.
# Experiments:
# Experiment in all cases: Cytotoxic Profiling of Annotated Libraries Using Quantitative High-Throughput Screening (AID 1296008); further: nearly all actives have a fitted effect of over 60% in size
# Conditions in all cases: Five cell lines viability, CellTiter-Glo ATP luminescence, 48-72 h; max response: hits give low values
# [1] = test system: CRL-7250
# Summary of the method: (§1)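 Cells exposed to compounds for 48 or 72 hr at 37 degrees Celsius. Viability read as ATP-coupled luminescence with CellTiter-Glo after 10 min at room temperature.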
# [2] = test system: HEK293
# Summary of the method: as §1
# [3] = test system: HaCat
# Summary of the method: as §1
# [4] = test system: KB-3-1
# Summary of the method: as §1
# [5] = test system: NIH3T3
# Summary of the method: as §1
# On the % scale 0 is the no-effect control and ±100 the full control effect; potency means the concentration at half of the fitted maximal effect.
smiles,measurement,setting,value
CC(=O)O[C@]1(C(C)=O)CC[C@H]2[C@@H]3C[C@H](C)C4=CC(=O)C=C[C@]4(C)[C@@]3(F)[C@@H](O)C[C@@]21C,max response,[1],-19.1%
same,max response,[2],-1.51%
same,max response,[3],3.64%
same,outcome,[4],inactive
same,max response,[5],3.11%
Cc1cc(C(=O)N2Cc3cnn(C)c3Nc3ccccc32)ccc1CNC(=O)N1CCC[C@H]1C(=S)N1CCCN(C)CC1,max response,[1],2.05%
same,max response,[2],-0.106%
same,max response,[3],-21.4%
same,max response,[4],2.82%
C=C[C@H]1[C@H](O[C@@H]2O[C@H](CO)[C@@H](O)[C@H](O)[C@H]2O)OC=C(C(=O)OC)[C@H]1CC(=O)O,max response,[1],-13.3%
same,max response,[2],3.67%
same,max response,[3],-3.58%
same,max response,[4],-3%
same,max response,[5],-8.69%
C/C(=C\C=C\C(C)C1CCC2(C)C3CCC4C(C)(C)C(=O)CCC45CC35CCC12C)C(=O)O (stereo unspecified),max response,[1],-5.15%
same,max response,[2],-1.63%
same,max response,[3],-16.2%
same,max response,[4],-3.21%
same,max response,[5],-13.8%
COc1ccc(C2(O)CCC(N3CC[C@@H](NC(=O)CNC(=O)c4cccc(C(F)(F)F)c4)C3)CC2)cn1 (stereo partly specified),max response,[1],-18%
same,max response,[2],-19.1%
same,max response,[3],0.0677%
same,max response,[4],-12.4%
same,max response,[5],-3.76%
C[C@@H]1O[C@@H](O[C@H]2[C@H](O)[C@@H](O[C@@H]3O[C@H](CO)[C@@H](O)[C@H](O[C@@H]4O[C@H](CO)[C@@H](O)[C@H](O)[C@H]4O)[C@H]3O)[C@H](O[C@H]3CC[C@@]4(C)C(=CC[C@@H]5C4CC[C@@]4(C)C5C[C@@H]5OC6(CC[C@@](C)(CO[C@@H]7O[C@H](CO)[C@@H](O)[C@H](O)[C@H]7O)O6)[C@@H](C)[C@@H]54)C3)O[C@@H]2CO)[C@H](O)[C@H](O)[C@H]1O (stereo partly specified),max response,[1],-2.4%
same,max response,[2],3.47%
same,max response,[3],-19%
same,max response,[4],4.11%
same,max response,[5],3.35%
CC(C)C(=O)OC[C@H]1O[C@H](O[C@H]2O[C@H](CO)[C@@H](O)[C@H](O)[C@H]2O)[C@H](O)[C@@H](O)[C@@H]1O,max response,[1],-1.64%
same,max response,[2],3.34%
same,max response,[3],0.512%
same,outcome,[4],inactive
same,max response,[5],-1.4%
O=C(O)c1cccc(S(=O)(=O)N2CCc3ccccc3C2)c1,max response,[1],0.0752%
same,max response,[2],-4.38%
same,max response,[3],-24.7%
same,max response,[4],0.457%
same,max response,[5],-16.4%
CC(=O)OC1CC2(C)C3=CCC4(C)C5C(O)C(O)C(C(C)C)C5(C)CCC4(C)C3CCC2C(C)(C)C1OC1OC(CO)C(O)C(O)C1O (stereo unspecified),max response,[1],-9.78%
same,max response,[2],-1.39%
same,max response,[3],-3%
same,max response,[4],2.57%
same,max response,[5],4.87%
C=CC1(C)C=C2C(=O)OC(=O)C3=C(CCCC3(C)C)C2(O)CC1 (stereo unspecified),max response,[1],-0.556%
same,max response,[2],-14.3%
same,max response,[3],1.65%
same,max response,[4],7.97%
same,max response,[5],0.193%
OC[C@H]1O[C@@H](OCCc2ccc(O)cc2)[C@H](O[C@@H]2OC[C@](O)(CO)[C@H]2O)[C@@H](O)[C@@H]1O,max response,[1],-6.14%
same,max response,[2],0.652%
same,max response,[3],1.3%
same,max response,[4],8.69%
same,max response,[5],-3.47%
Cc1nc(NC(=O)N2CCCC2C(N)=O)sc1-c1csc(C(C)(C)C)n1 (stereo unspecified),max response,[1],-8.95%
same,max response,[2],-25.9%
same,Potency,[3],5.17 µM (active)
same,outcome,[4],inactive
C=C[C@H]1[C@H](O[C@@H]2O[C@H](CO)[C@@H](O)[C@H](O)[C@H]2O)OC=C(C(=O)OC)[C@H]1C[C@@H]1c2cc(O)c(O)cc2CCN1C(C)=O,max response,[1],-23.5%
same,max response,[2],2.33%
same,max response,[3],3.48%
same,max response,[4],-1.92%
same,max response,[5],-10.7%
CC(C)=CCC[C@](C)(O[C@@H]1O[C@H](CO)[C@@H](O)[C@H](O)[C@H]1O)[C@H]1CC[C@]2(C)[C@@H]1[C@H](O)CC1[C@@]3(C)CC[C@H](O)C(C)(C)C3[C@@H](O[C@@H]3O[C@H](CO)[C@@H](O)[C@H](O)[C@H]3O)C[C@]12C (stereo partly specified),max response,[1],-0.753%
same,max response,[2],-3.92%
same,max response,[3],4.06%
same,max response,[4],9.79%
same,max response,[5],-17.5%
CC(C)(C)Nc1nc(Nc2ccc(C(N)=O)cc2)cc(N)c1C#N,Potency,[1],13 µM (active)
same,Potency,[2],1.64 µM (active)
same,max response,[3],-5.65%
same,Potency,[4],5.8 µM (active)
NC(=O)c1cccc(-c2cc(OC(=O)NC3CCCCC3)ccc2O)c1,max response,[1],2.23%
same,max response,[2],-86.9%
same,max response,[3],4.07%
same,max response,[4],-19.2%
same,max response,[5],-3.22%
C=CC(C)(O)CC[C@H]1C(=C)CCC2[C@](C)(C(=O)O)CCC[C@@]21C (stereo partly specified),max response,[1],2.31%
same,max response,[2],-3.52%
same,max response,[3],-5.99%
same,max response,[4],0.39%
same,max response,[5],2.59%
CC1CCC2(OC1)OC1CC3C4CC=C5CC(O)CC(O[C@@H]6OC[C@@H](O)[C@H](O)[C@H]6O)C5(C)C4CCC3(C)C1(O)C2C (stereo partly specified),outcome,[1],inactive
same,max response,[2],3.32%
same,max response,[3],3.49%
same,max response,[4],5.9%
same,max response,[5],-1.3%
Cc1cc(OCc2nnc(SC3CCCC3)n2-c2cccnc2)ccc1-c1ccc(S(C)(=O)=O)cc1,Potency,[1],0.411 µM (active)
same,Potency,[2],0.291 µM (active)
same,Potency,[3],4.61 µM (active)
same,Potency,[4],1.46 µM (active)
same,Potency,[5],10.3 µM (active)
Cc1cc(C)nc(NS(=O)(=O)c2ccc(NC(=S)NC(=O)COc3ccc(Br)cc3Cl)cc2)n1,max response,[1],3.21%
same,max response,[2],2.6%
same,max response,[3],-3.13%
same,max response,[4],8.68%
same,max response,[5],-1.58%
C[C@@]12C[C@]3(O)O[C@H](O1)[C@]1(COC(=O)c4ccccc4)[C@H]3C[C@@]12O[C@@H]1O[C@H](CO)[C@@H](O)[C@H](O)[C@H]1O,max response,[1],0.654%
same,max response,[2],0.308%
same,max response,[3],-7.15%
same,max response,[4],8.38%
same,max response,[5],3.01%
CC/C=C\CCO[C@@H]1O[C@H](CO)[C@@H](O)[C@H](O)[C@H]1O,max response,[1],-3.17%
same,max response,[2],0.0515%
same,max response,[3],-6.57%
same,max response,[4],3.45%
same,max response,[5],-7.98%
C=C1CCC2C(C)(C)CCC[C@]2(C)[C@H]1C/C=C(\CO)C(=O)C(=O)O (stereo partly specified),max response,[1],-8.85%
same,max response,[2],1.79%
same,max response,[3],3.5%
same,max response,[4],-9.53%
same,max response,[5],-2.57%
COC(=O)/C=C/C12COC(C)(C)C1C(O)C(OC(C)=O)C1(C)C2CCC2(C)C(c3ccoc3)OC(=O)C3OC321 (stereo unspecified),max response,[1],-1.53%
same,max response,[2],-22.6%
same,max response,[3],-1.09%
same,max response,[4],-5.77%
same,max response,[5],-16.9%
OC/C=C/C=C/[C@H]1Cc2cc(O)cc(O)c2O1,outcome,[1],inactive
same,max response,[2],-7.6%
same,max response,[3],-12.2%
same,max response,[4],6.07%
same,max response,[5],1.57%
Cc1ccc(S(=O)(=O)Cc2nc(-c3ccc(C(=O)NCc4cccnc4)cc3)oc2C)cc1,Potency,[1],0.0651 µM (active)
same,Potency,[2],0.0065 µM (active)
same,Potency,[3],0.146 µM (active)
same,Potency,[4],0.0082 µM (active)
same,Potency,[5],0.0731 µM (active)
CC(O)/C=C/C1(O)C2(C)COC1(C)CC(O)C2 (stereo unspecified),max response,[1],-12.7%
same,max response,[2],-7.99%
same,max response,[3],-4.33%
same,max response,[4],-4.44%
NC(=O)C(CCC(F)(F)F)N(Cc1ccc(-c2ncon2)cc1F)S(=O)(=O)c1ccc(Cl)cc1 (stereo unspecified),max response,[1],-7.08%
same,max response,[2],-83.5%
same,max response,[3],-84.6%
same,max response,[4],-38%
same,max response,[5],-69%
C[C@H](N)C(=O)N[C@@H](Cc1ccc(O)cc1)C(=O)N1CCC[C@H]1C(=O)NCC(=O)N[C@@H](CCCCN)C(=O)N[C@@H](Cc1ccccc1)C(N)=O,outcome,[1],inactive
same,max response,[2],2.75%
same,max response,[3],-13.5%
same,outcome,[4],inactive
same,max response,[5],3.32%
CC(=O)OC1C(O)C2C(C)C3=CC(=O)OC3(O)CC2C2(C)CCCC(C)(CO)C12 (stereo unspecified),outcome,[1],inactive
same,max response,[2],-10%
same,max response,[3],3.69%
same,outcome,[4],inactive
same,max response,[5],0.673%
C[C@@H]1[C@H]2[C@H](O[C@@H]3O[C@H](CO)[C@@H](O)[C@H](O)[C@H]3O)OC=C(C(=O)O)[C@H]2C[C@@H]1O,outcome,[1],inactive
same,max response,[2],-5.11%
same,max response,[3],-4.56%
same,max response,[4],-0.849%
same,max response,[5],-4.16%
C[C@@H]1CC[C@]2(C(=O)O)CC[C@]3(C)C(=CCC4[C@@]5(C)CC[C@H](O)C(C)(C)C5C(O)C[C@]43C)[C@@H]2[C@]1(C)O (stereo partly specified),max response,[1],-5.69%
same,max response,[2],4.01%
same,max response,[3],-8.55%
same,max response,[4],7.38%
same,max response,[5],-6.6%
C[C@@H]1O[C@@H](O[C@H]2[C@@H]3C=CO[C@@H](O[C@@H]4O[C@H](CO)[C@@H](O)[C@H](O)[C@H]4O)[C@@H]3[C@@]3(CO)O[C@@H]23)[C@H](OC(=O)/C=C/c2ccc(O)c(O)c2)[C@H](O)[C@H]1O,outcome,[1],inactive
same,max response,[2],-5.61%
same,max response,[3],1.24%
same,max response,[4],6.2%
same,max response,[5],-3.69%
Cc1cc(Nc2nc(NC(C)c3ncc(F)cn3)ncc2Cl)n[nH]1 (stereo unspecified),outcome,[1],inactive
same,max response,[2],-3.92%
same,max response,[3],0.354%
same,outcome,[4],inactive
same,max response,[5],-5.45%
C[C@@H]1O[C@@H](O[C@H]2[C@H](OC(=O)[C@]34CCC(C)(C)C[C@H]3C3=CCC5[C@@]6(C)C[C@H](O)[C@H](O[C@@H]7O[C@H](CO)[C@@H](O[C@H]8OC[C@](O)(CO)[C@H]8O)[C@H](O)[C@H]7O)[C@@](C)(CO)C6[C@H](O)C[C@@]5(C)[C@]3(C)C[C@H]4O)OC[C@H](O)[C@@H]2O)[C@H](O)[C@H](O)[C@H]1O[C@@H]1OC[C@@H](O)[C@H](O[C@@H]2OC[C@](O)(CO)[C@H]2O)[C@H]1O (stereo partly specified),outcome,[1],inactive
same,max response,[2],0.437%
same,max response,[3],-7.37%
same,max response,[4],8.08%
same,max response,[5],-0.781%
